S2 tox = Viability Counterscreen for Primary qHTS for Inhibitors of ATXN expression; S2 cells (HEK-293 line with an ATXN2-luciferase reporter) viability, CellTiter-Fluor protease fluorescence, 24 h; Potency, µM (highest dose often 56.7 µM), usual class: cytotoxic; 400,000 tested, 0.49% active; also: nearly all actives have a fitted effect of over 40% in size
ATXN2 expr inh = Primary qHTS for Inhibitors of ATXN expression | HEK-293 ATXN2-luciferase reporter, luminescence, 24 h | Potency, µM (titrated, usually from 57 µM), inactives show at the highest dose activity change, negative = inhibition, actives largely listed as inhibitors | 360,000 tested, 0.72% active | AID 1745845, 2022; also: % is scaled to controls: 0 for no effect and ±100 for the full control effect; nearly all actives have a fitted effect of over 55% in size
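qHTS (up to 57 uM final) was run with 24 h compound exposure of reporter cells at 37 °C. Each well was multiplexed: SteadyGlo luminescence measured ATXN2-luciferase expression after a fluorogenic Gly-Phe-AFC viability readout (25 uM final).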
RORg inh = qHTS for inhibitors of ROR gamma transcriptional activity; 310,000 tested, 5.4% active; Potency, µM (doses to about 53.6 µM), without a hit: top-dose activity change, negative = inhibition, actives largely listed as inhibitors; AID 2551, 2010; Drosophila S2 Gal4-RORgamma UAS-luciferase reporter, 20 h; Nuclear receptor ROR-gamma (Mus musculus), P51450; also: % is scaled to controls: 0 for no effect and ±100 for the full control effect; nearly all actives have a fitted effect of over 60% in size
Target sequence (P51450 whole entry, looked up, the tested form may be a part): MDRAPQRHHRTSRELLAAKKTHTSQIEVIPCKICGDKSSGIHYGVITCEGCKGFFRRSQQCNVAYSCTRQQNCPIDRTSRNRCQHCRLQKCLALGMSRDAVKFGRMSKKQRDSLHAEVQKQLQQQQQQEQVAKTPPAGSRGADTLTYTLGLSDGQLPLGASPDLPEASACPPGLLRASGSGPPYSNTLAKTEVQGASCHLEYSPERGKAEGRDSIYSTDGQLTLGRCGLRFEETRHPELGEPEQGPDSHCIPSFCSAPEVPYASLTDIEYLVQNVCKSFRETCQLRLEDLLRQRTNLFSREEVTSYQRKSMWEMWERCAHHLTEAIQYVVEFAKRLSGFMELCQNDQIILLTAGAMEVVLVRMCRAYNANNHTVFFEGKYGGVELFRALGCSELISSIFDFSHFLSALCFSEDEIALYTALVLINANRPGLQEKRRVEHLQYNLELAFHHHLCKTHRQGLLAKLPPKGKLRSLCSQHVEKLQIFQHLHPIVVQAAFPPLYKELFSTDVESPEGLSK
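In this cell-based reporter format, copper sulfate (700 uM final) drives Gal4–ROR gamma fusion expression from a metallothionein promoter in Drosophila Schneider cells; compounds preincubated 1 hr, reporter read after 20 hr at ambient temperature.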
Gal4-VP16 FLuc = VP16 counterscreen qHTS for inhibitors of ROR gamma transcriptional activity; Drosophila S2 Gal4-VP16 UAS-luciferase, luminescence, 20 h; Potency, µM (doses to about 53.6 µM), without a hit: top-dose activity, negative = inhibition, hits mostly inhibitors; 310,000 tested, 3.5% active;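 also: Gal4-VP16 expression switched on by copper sulfate through the metallothionein promoter; % is scaled to controls: 0 for no effect and ±100 for the full control effect; nearly all actives have a fitted effect of over 50% in size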
HepG2 viability = qHTS for Inhibitors of TGF-b: Cytotox Counterscreen. 410,000 tested, 0.76% active. HepG2 CAGA-GFP viability, ATP luminescence, 18 h. Potency, µM (highest dose often 46.1 µM), for the others: at the top dose activity change, negative = cytotoxicity, most hits filed as cytotoxic
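CellTiter-Glo luminescence gave cytotoxicity after 18 hours at 37 degrees C. The cells were HepG2 CAGA-GFP in 1% FBS DMEM, stimulated with 500 pg/mL TGF-beta after compound addition. %Activity was normalised to no-cell wells (complete cell-killing) and DMSO (no toxicity), and curves were fitted and classified.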
TGFb SMAD3 inh = qHTS for Inhibitors of TGF-b; HepG2 CAGA-GFP TGF-b/SMAD3 reporter, GFP fluorescence, 18 h; TGF-beta stimulated, 500 pg/mL final; Potency, µM (top dose mostly 46.1 µM), for inactives: at the highest dose activity, negative = inhibition, hits mostly inhibitors; 410,000 tested, 1.2% active; also: % is scaled to controls: 0 for no effect and ±100 for the full control effect; nearly all actives have a fitted effect of over 65% in size
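Smad-responsive CAGA-GFP expression was quantified in HEPG2 cells exposed to compounds and 500 pg/mL final TGF-beta for 18 h at 37 degrees C; unstimulated wells defined full inhibition.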
* = called active by the depositor; i = inactive; ? = inconclusive; . = not tested or not shown; ! = not confirmed by another sample; [ ] = dose if it differs, or a comment. Hits are enriched below; roughly 6.3% of the tested compounds scored in any of these assays. Calls follow the shape of the dose curve; as a rule, active = well fitted curve in the direction sought with a large enough effect; inconclusive = small, poorly fitted or top-dose-only effect, or another doubt; inactive = no such curve, though single readings can be large; an effect the other way counts as inactive or inconclusive. Potency is read from the fitted curve at half-maximal effect.

SMILES | S2 tox | ATXN2 expr inh | RORg inh | Gal4-VP16 FLuc | HepG2 viability | TGFb SMAD3 inh
O=C(CSc1nc(=O)n(Cc2ccco2)c2c1CCC2)NCc1ccc(Cl)cc1 | i | -7% | . | . | 0% | ?
O=C(Nc1ccc(OCc2cc(=O)n3c4c(sc3n2)CCCC4)cc1)c1ccc(F)cc1 | i | 3% | . | . | 20% | 23%
Cc1nc2ccc(C(=O)c3ccccc3)cc2[nH]1 | i | 39% | -1%[0.365 µM] | . | -4% | -7%
Cc1cc(C)cc(NC(=O)CSc2nnc(-c3cc4occc4n3C)n2-c2ccccc2C)c1 | . | . | . | . | -30% | ?
Cc1ccc(/C=N/n2c(-c3ccco3)n[nH]c2=S)s1 | i | 4% | 8.9µM* | ? | -2% | -2%
O=C(Nc1ccccc1Cl)c1ccc(COc2ccc3c(c2)CCC3)cc1 | i | -10% | -27% | ? | -8% | -21%
CC1(C(=O)NS(=O)(=O)c2ccccc2)CCN1C(=O)CC1CCCC1 (stereo not drawn) | i | 0% | . | . | 2% | 6%
Cc1nc2c(-c3ccccc3)c(C)[nH]n2c(=O)c1Cc1ccc(C(C)C)cc1 | i | ? | . | . | -39% | -9%
O=S(Cc1ccc(Cl)cc1)c1ccccc1 (stereo not drawn) | i | 60% | . | . | 1% | 24%
CC(NC(=O)CCCN1C(=O)CCn2nc(-c3cn(C)c4ccccc34)cc21)c1ccccc1 (stereo not drawn) | i | -21% | . | . | -33% | ?
CCCCCc1c2c(cc(O)c1C(=O)O)OC(=O)c1c(cc(OC)cc1C(=O)CCCC)O2 | . | ? | -9% | -6% | -69% | 20µM*
Cc1ccc(C(=O)CN2/C(=C(\O)c3ccccc3)C(=O)c3ccccc3S2(=O)=O)c(C)c1 | i | -14% | 13µM* | ? | -37% | -2%
COc1ccc(-c2n[nH]c(=S)n2-c2ccccc2C)cc1OC | i | 1% | 11µM* | ? | 8% | 9%
COc1ccc2c(c1)CCc1sc(NC(=O)c3ccc(C)cc3)nc1-2 | i | -12% | 0.14µM* | 1µM* | -20% | ?
O=C(/C=C/c1ccccc1Cl)c1ccc(O)cc1 | i | 13% | 10µM* | ? | -29% | ?
CC1=C(C)/C(=N\OS(=O)(=O)c2ccc(C)cc2)C=CC1=O | 8.9µM* | ? | 5µM* | 2µM* | 4µM* | 2.8µM*
N#Cc1ccccc1S(=O)(=O)NC(=O)[C@H]1O[C@@H](n2cnc3c(N)ncnc32)[C@H](O)[C@@H]1O | i | 4% | . | . | 1% | 0%
Cc1cc(OCCCCn2ccnc2)cc(C)c1Cl | i | ? | 13µM* | -24% | -24% | -1%
CC#CCn1c(N2CCC[C@@H](N)C2)nc2c1c(=O)n(Cc1nc(C)c3ccccc3n1)c(=O)n2C | . | -19% | . | . | . | .
CSc1ncc(C(=O)NCc2cccc(Br)c2)c(-c2ccccc2)n1 | i | 7% | . | . | -42% | -4%
CCCC(=O)Nc1nnc(-c2ccc(Cl)s2)o1 | i | -11% | 8.9µM* | ? | -7% | -3%
CCCCOC(=O)c1ccc(NC(=S)NC(=O)c2c(Br)c(C)nn2C)cc1 | i | -14% | 16µM* | 13µM* | -3% | -17%
CC(/C=C/c1ccc2c(c1)OCO2)=N/NC(=O)c1cccnc1 | ? | 4% | 3.5µM* | 6.3µM* | -24% | -5%
COc1ccc(/C=N\NC(=O)COc2ccc(C(C)(C)C)cc2)cc1Cn1nc(C)cc1C | i | -38% | -9% | -8% | -63% | 5.6µM*
Cc1ccc(-n2c3c(cc(C(=O)Nc4ccccc4C(N)=O)c2=O)C(=O)CC(C)(C)C3)cc1 | i | -5% | . | . | -2% | -1%
SMILES | S2 tox | ATXN2 expr inh | RORg inh | Gal4-VP16 FLuc | HepG2 viability | TGFb SMAD3 inh
NC(Cc1ccc(C(F)(F)F)cc1)c1csc(Nc2ncccn2)n1 (stereo not drawn) | ? | -28% | . | . | -30% | 21%
CC(Cc1cccs1)NC(=O)Nc1ccc(F)cc1 (stereo not drawn) | i | 35% | 16% | 4% | -20% | 0%
COC(=O)CCC(C)C1CCC2C3CCC4CC(O)CCC4(C)C3=CC(=O)C12C (stereo not drawn) | i | -8% | . | . | -14% | -12%
COC(=O)c1c(SCC(=O)Nc2cc(C)cc(C)c2)[nH]c2ccccc2c1=O | i | ? | . | . | 10µM* | 13µM*
c1ccn2cc(C34CC5CC(CC(C5)C3)C4)nc2c1 | i | -4% | 5.6µM* | 22µM* | -5% | 2%
CC1CCC(Nc2nc3c(-c4cccc(C(F)(F)F)c4)nnn3c3ccccc23)CC1 (stereo not drawn) | i | 8% | . | . | 7% | -2%
CC1(C(=O)O)CCCN1C(=O)c1cccc(F)c1 (stereo not drawn) | i | 13% | . | . | 2% | 5%
Cc1cccc(Cn2cccc2CNS(=O)(=O)c2ccc(Br)cc2)c1 | ? | ? | . | . | -107% | 16µM*
COC(=O)c1ccccc1OCCCOc1ccc(C=O)cc1OC | i | 32% | 8.9µM* | 10µM* | -39% | -36%
CCOc1ccc(-c2cn3c(n2)sc2cc(C(=O)NCCCN4CCCCCC4)ccc23)cc1 | . | ? | . | . | 11µM* | ?
O=C1C(=O)C(c2ccc(O)cc2O)Oc2cc(O)cc(O)c21 (stereo not drawn) | . | . | . | . | -1% | -3%
O=C(c1cccnc1)C1CCCN(Cc2ccc3c(c2)CN(C(=O)c2cn4ccccc4n2)CCO3)C1 (stereo not drawn) | i | . | . | . | . | .
Cc1c(C(=O)NCCCN2CCCC2=O)cnn1-c1ncc2c(n1)-c1ccccc1CC2 | i | . | . | . | . | .
C[C@@H]1CN([C@H](C)CO)S(=O)(=O)c2ccc(Br)cc2O[C@@H]1CN(C)Cc1ccc(-c2ccccc2)cc1 | ? | ? | . | . | -57% | 16µM*
CC1CCN(C(=O)c2[nH]cnc2C(=O)N[C@@H](C)C(=O)OCc2ccccc2)CC1 | i | -36% | -32% | -12% | -35% | 11µM*
CC(C)(C)N=Cc1c(O)ccc2oc3c(c12)CCCC3 | i | -21% | -36% | -12% | 10% | 8%
CCSc1nn(CC(=O)Nc2ccc(C(=O)OC)cc2)c(N)c1S(=O)(=O)c1ccc(C)cc1 | ? | -36% | . | . | -13% | ?
Clc1ccc(CN2CCC(CNc3ncnc4onc(-c5ccc(Cl)cc5)c34)CC2)cc1 | ? | -36% | . | . | -20% | ?
Cc1ncc2c(c1CNC(=O)c1ccc3c(c1)OCO3)CCN(C(=O)c1cccc(-n3cccn3)c1)C2 | i | . | . | . | . | .
COc1ccc(C(=O)N/N=C/c2ccc(OC)c(COc3ccc(F)cc3F)c2)cc1 | i | -11% | 13µM* | ? | -59% | -1%
CCC1=NC(c2ccccc2)N(O)C1(C)C (stereo not drawn) | i | -12% | 2% | -1% | 1% | 0%

Screening data (PubChem BioAssay)
